# Test results reported in PubChem BioAssay (NCI).
# About 83,000 compounds went through this panel and 20% of them were active in at least one assay; those are over-represented in the sample as a whole.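 How to read the values: 0–100, growth inhibition (40 = 60% inhibited); 0, no net growth; -100 to 0, cell death (-40 = 40% of starting cells died; -100 = all dead).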 The source made the active and inactive calls. How the source made its calls: active means growth percent below 10; inactive means the rest.
# System: OVCAR-5 ovarian
# Assay: NCI-60 one-dose screen, 48 h (100 = growth as untreated, 0 = no growth, -100 = all killed)
# Conditions: 10 µM unless noted
row,Compound,growth
1,CC(C)(C)c1nn(-c2ccccc2)c2c1CC1(CN2Cc2ccc3c(c2)OCO3)C(=O)c2ccccc2C1=O,105% (inactive)
2,COc1ccc(-c2cc(-c3ccc(N(C)C)cc3)nc(NC(=O)c3ccncc3)n2)cc1,109% (inactive)
3,Nc1nc(-c2ccc(F)cc2)cc(-c2cnn(-c3ccccc3)n2)n1,110% (inactive)
4,CC(=O)CC(C)(C)c1ccc(Cl)cc1,95.7% (inactive)
5,Nc1c(C(=O)Nc2ccccc2Cl)sc2nc3c(cc12)CCCCCC3,60.9% (inactive)
6,O=C(Nc1ccc(Nc2cc(Nc3ccccc3)ncn2)cc1)Nc1cc(C(F)(F)F)ccc1F,78.1% (inactive)
7,CCOC(=O)C(Cc1cc(I)c(O)c(I)c1)NC(=O)c1ccccc1 (stereo not drawn),96.1% (inactive)
8,CC[C@H](Nc1cc(C)nc(N)n1)c1nc2cccc(NCc3ccc(C(=O)NO)cc3)c2c(=O)n1-c1ccccc1,32.3% (inactive)
9,C=C1CCC2C3(C)COC(c4cccc(Cl)c4)OC3CCC2(C)C1/C=C/C1=CCOC1=O (stereo not drawn),84.3% (inactive)
10,CCN(CC)CC(O)CNc1c2ccc([N+](=O)[O-])cc2nc2cc(OC)c(OC)cc12 (stereo not drawn),10% (inactive)
11,COc1cc(-c2c3sc(=O)[nH]c3nc3c2c(=O)[nH]n3C(C)C)cc2c1OCO2,96.6% (inactive)
12,O=S(=O)(Nc1ccc(F)c(Cl)c1)c1ccc(-c2cnc(C3CC3)o2)cc1,34.4% (inactive)
13,Fc1ccc(Cc2ccc(F)cc2)cc1,102% (inactive)
14,CC(C)c1c(C(=O)Nc2ccccc2)c(-c2ccccc2)c(-c2ccc(F)cc2)n1CC[C@@H]1CC=CC(=O)O1,57.1% (inactive)
15,COc1ccc2nc3cc(Cl)ccc3c(N3CCN(c4ccnc(N5CCN(C)CC5)n4)CC3)c2c1,81.4% (inactive)
16,COc1cc(NCCCCN=C(N)NC(N)=NC(C)C)c2ncccc2c1,87.2% (inactive)
17,CS(=O)CCCCCN=C=S (stereo not drawn),11.6% (inactive)
18,O=C(CO[N+](=O)[O-])Nc1ccc(C(=O)/C=C/c2ccc3c(c2)OCO3)cc1,96.5% (inactive)

row,Compound,growth
1,O=C(CCN1CCOCC1)Nc1ccc(Cn2nnc3c2C(=O)c2nnn(Cc4ccc(NC(=O)CCN5CCOCC5)cc4)c2C3=O)cc1,110% (inactive)
2,O=C1Nc2ccccc2/C1=C/C(=N/c1nnc(-c2ccc(Cl)cc2)s1)c1ccccc1,72.6% (inactive)
3,Cc1ccc(SCN2CCN(c3cccc(Cl)c3)CC2)cc1,112% (inactive)
4,COc1ccccc1N1CCN(CCn2c(=O)c3c(c4ccccc4n3C)n(C)c2=O)CC1,111% (inactive)
5,CS(=O)(CCCCN=C=S)=NC(=O)c1c(F)c(F)c(F)c(F)c1F (stereo not drawn),100% (inactive)
6,O=C(Cn1cc(CN2C(=O)c3ccccc3S2(=O)=O)nn1)Nc1ccc([N+](=O)[O-])cc1Cl,113% (inactive)
7,c1ccc(-c2nc(N3CCOCC3)c3c4c(sc3n2)CCCCC4)nc1,58.3% (inactive)
8,O=[N+]([O-])c1c(F)cccc1Nc1cccc(F)c1,97.3% (inactive)
9,CC1(C)CC(=O)C(c2c(-c3ccccc3)[nH]c3[nH]c(=S)[nH]c(=O)c23)=C(O)C1,98.4% (inactive)
10,O=C([C@@H](COCc1ccccc1)N1C(=O)[C@@H](N2C(=O)OC[C@@H]2c2ccccc2)[C@H]1/C=C/c1ccccc1)N1CCC(CCN2CCCCC2)CC1,102% (inactive)
11,COc1cc(/C=N\NC(=O)CN2CCN(c3cc4c(cc3F)c(=O)c(C(=O)N/N=C/c3ccc(O)c(OC)c3)cn4C3CC3)CC2)ccc1O,98.2% (inactive)
12,CC/C=C\C[C@H](O)C/C=C1/C(=O)C=C[C@@H]1C/C=C\CCCC(N)=O,29.8% (inactive)
13,ClC1=C2NC=NC2n2c(nnc2-c2ccc(Cl)cc2)N1 (stereo not drawn),110% (inactive)
14,COc1ccc(C(=O)c2sc3nc(-c4ccccc4OC)ccc3c2N)cc1OC,89.8% (inactive)
15,CCN1CCN(Cc2ccc(NC(=O)Nc3nc4ccc(Oc5ccnc(C(=O)NC)c5)cc4s3)cc2C(F)(F)F)CC1,-40.6% (active)
16,COc1ccc2nc3cc(Cl)ccc3c(N3CCN(c4nccc(NCc5ccccc5)n4)CC3)c2c1,106% (inactive)
17,C=C1CCC2C3(C)COC(c4ccc(SC)cc4)OC3CCC2(C)C1C/C=C1/C(=O)OCC1O (stereo not drawn),79.1% (inactive)
18,COc1ccc(C/C(C)=C(\c2ccc(Cl)cc2)c2ccc(OCCN3CCCCCC3)cc2)cc1,82.5% (inactive)

# System: OVCAR-4 ovarian
# Assay: as above
# Conditions: 10 µM unless noted
row,Compound,growth
1,CC(C)(C)c1nn(-c2ccccc2)c2c1CC1(CN2Cc2ccc3c(c2)OCO3)C(=O)c2ccccc2C1=O,123% (inactive)
2,COc1ccc(-c2cc(-c3ccc(N(C)C)cc3)nc(NC(=O)c3ccncc3)n2)cc1,122% (inactive)
3,Nc1nc(-c2ccc(F)cc2)cc(-c2cnn(-c3ccccc3)n2)n1,111% (inactive)
4,CC(=O)CC(C)(C)c1ccc(Cl)cc1,93.6% (inactive)
5,O=C(Nc1ccc(Nc2cc(Nc3ccccc3)ncn2)cc1)Nc1cc(C(F)(F)F)ccc1F,71.2% (inactive)
6,CCOC(=O)C(Cc1cc(I)c(O)c(I)c1)NC(=O)c1ccccc1 (stereo not drawn),108% (inactive)
7,CC[C@H](Nc1cc(C)nc(N)n1)c1nc2cccc(NCc3ccc(C(=O)NO)cc3)c2c(=O)n1-c1ccccc1,49.3% (inactive)
8,C=C1CCC2C3(C)COC(c4cccc(Cl)c4)OC3CCC2(C)C1/C=C/C1=CCOC1=O (stereo not drawn),53.7% (inactive)
9,CCN(CC)CC(O)CNc1c2ccc([N+](=O)[O-])cc2nc2cc(OC)c(OC)cc12 (stereo not drawn),-39.3% (active)
10,COc1cc(-c2c3sc(=O)[nH]c3nc3c2c(=O)[nH]n3C(C)C)cc2c1OCO2,86% (inactive)
11,O=S(=O)(Nc1ccc(F)c(Cl)c1)c1ccc(-c2cnc(C3CC3)o2)cc1,39.1% (inactive)
12,COc1ccc(/C=c2/c(=O)[nH]c3nc4sc(C)c(C)c4c(=O)n23)cc1,81.8% (inactive)
13,Fc1ccc(Cc2ccc(F)cc2)cc1,101% (inactive)
14,CC(C)c1c(C(=O)Nc2ccccc2)c(-c2ccccc2)c(-c2ccc(F)cc2)n1CC[C@@H]1CC=CC(=O)O1,19.8% (inactive)
15,COc1ccc2nc3cc(Cl)ccc3c(N3CCN(c4ccnc(N5CCN(C)CC5)n4)CC3)c2c1,46.2% (inactive)
16,COc1cc(NCCCCN=C(N)NC(N)=NC(C)C)c2ncccc2c1,-9.62% (active)
17,CS(=O)CCCCCN=C=S (stereo not drawn),21.4% (inactive)
18,O=C(CO[N+](=O)[O-])Nc1ccc(C(=O)/C=C/c2ccc3c(c2)OCO3)cc1,96.1% (inactive)
19,O=C(CCN1CCOCC1)Nc1ccc(Cn2nnc3c2C(=O)c2nnn(Cc4ccc(NC(=O)CCN5CCOCC5)cc4)c2C3=O)cc1,-81.4% (active)

row,Compound,growth
1,O=C1Nc2ccccc2/C1=C/C(=N/c1nnc(-c2ccc(Cl)cc2)s1)c1ccccc1,57.3% (inactive)
2,Cc1ccc(SCN2CCN(c3cccc(Cl)c3)CC2)cc1,108% (inactive)
3,COc1ccccc1N1CCN(CCn2c(=O)c3c(c4ccccc4n3C)n(C)c2=O)CC1,114% (inactive)
4,CS(=O)(CCCCN=C=S)=NC(=O)c1c(F)c(F)c(F)c(F)c1F (stereo not drawn),112% (inactive)
5,O=C(Cn1cc(CN2C(=O)c3ccccc3S2(=O)=O)nn1)Nc1ccc([N+](=O)[O-])cc1Cl,115% (inactive)
6,c1ccc(-c2nc(N3CCOCC3)c3c4c(sc3n2)CCCCC4)nc1,51% (inactive)
7,O=[N+]([O-])c1c(F)cccc1Nc1cccc(F)c1,95.9% (inactive)
8,CC1(C)CC(=O)C(c2c(-c3ccccc3)[nH]c3[nH]c(=S)[nH]c(=O)c23)=C(O)C1,114% (inactive)
9,O=C([C@@H](COCc1ccccc1)N1C(=O)[C@@H](N2C(=O)OC[C@@H]2c2ccccc2)[C@H]1/C=C/c1ccccc1)N1CCC(CCN2CCCCC2)CC1,86.8% (inactive)
10,COc1cc(/C=N\NC(=O)CN2CCN(c3cc4c(cc3F)c(=O)c(C(=O)N/N=C/c3ccc(O)c(OC)c3)cn4C3CC3)CC2)ccc1O,47.8% (inactive)
11,CC/C=C\C[C@H](O)C/C=C1/C(=O)C=C[C@@H]1C/C=C\CCCC(N)=O,56.4% (inactive)
12,ClC1=C2NC=NC2n2c(nnc2-c2ccc(Cl)cc2)N1 (stereo not drawn),116% (inactive)
13,COc1ccc(C(=O)c2sc3nc(-c4ccccc4OC)ccc3c2N)cc1OC,61.5% (inactive)
14,CCN1CCN(Cc2ccc(NC(=O)Nc3nc4ccc(Oc5ccnc(C(=O)NC)c5)cc4s3)cc2C(F)(F)F)CC1,-64.1% (active)
15,COc1ccc2nc3cc(Cl)ccc3c(N3CCN(c4nccc(NCc5ccccc5)n4)CC3)c2c1,67.3% (inactive)
16,C=C1CCC2C3(C)COC(c4ccc(SC)cc4)OC3CCC2(C)C1C/C=C1/C(=O)OCC1O (stereo not drawn),59.1% (inactive)
17,O=c1[nH]c(-c2ccccn2)nc2sc3c(c12)CCCCC3,23.6% (inactive)
18,COc1ccc(C/C(C)=C(\c2ccc(Cl)cc2)c2ccc(OCCN3CCCCCC3)cc2)cc1,95.7% (inactive)
